# High-throughput results deposited in PubChem BioAssay by National Center for Advancing Translational Sciences (NCATS).
# Compounds with a hit are over-represented: about 9.4% of the library has one in this group of screens.
# ELG1 genotoxic – qHTS screen for small molecules that induce genotoxicity in human embryonic kidney (HEK293T) cells expressing luciferase-tagged ELG1; HEK293T ELG1-luciferase reporter, luminescence, 16 h; Potency, µM (doses to about 46 µM), for inactives: at the highest dose activity change, positive = activation, most hits filed as activators; 1.3% of 330,000 active; AID 504466, 2011; further: % of control where 0% means no effect; nearly all actives have a fitted effect of over 60% in size
#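 Genotoxic stress is detected as increased luminescence from luciferase-tagged ELG1 in HEK293T cells, measured with ONE-Glo after a 16 hr treatment at 37 °C.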
# ELG1 DNA repair – qHTS screen for small molecules that inhibit ELG1-dependent DNA repair in human embryonic kidney (HEK293T) cells expressing luciferase-tagged ELG1; AID 504467, 2011; HEK293T ELG1-luciferase reporter, luminescence, 16 h; DNA damage induced by 5-fluorouridine; Potency, µM (series often up to 46.1 µM), for inactives: top-dose activity change, negative = inhibition, usual class: inhibitors; 2.3% of 330,000 active; further: on the % scale 0 is the no-effect control and ±100 the full control effect; nearly all actives have a fitted effect of over 55% in size
#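 In this reporter screen, reduction of luminescence relative to DMSO vehicle indicated activity. Compounds and 5-fluorouridine were added together to 2,000 cells per well, incubated for 16 hr at 37 °C, then developed with ONE-Glo.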
# NPC1 prom act – qHTS Assay for NPC1 Promoter Activators; Huh7 NPC1 promoter luciferase reporter, 24 h; 2.4% of 320,000 active; Potency, µM (highest dose often 9.22 µM), without a hit: at the highest dose activation, actives largely listed as activators; further: % of control where 0% means no effect; nearly all actives have a fitted effect of over 60% in size
#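 Readout is luciferase luminescence, reflecting NPC1 promoter activation in stably transfected Huh7 cells after 24 h compound exposure at 37 °C in reduced-serum medium with 10% FBS.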
# SMN2 splice enh – qHTS Assay for Enhancers of SMN2 Splice Variant Expression. HEK293 SMN2-luciferase splicing reporter, luminescence, 30-36 h. Potency, µM (top dose mostly 46.1 µM), for inactives: at the highest dose activity change, positive = activation, most hits filed as activators. 2.8% of 210,000 active; further: % of control where 0% means no effect; nearly all actives have a fitted effect of over 55% in size
#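 HEK293 cells carry an SMN2 […]–luciferase reporter in which exon 7 inclusion puts luciferase in frame. Cells were plated 10-12 h before compound addition, then incubated 30-36 h at 37C. ONE-Glo luminescence was read; sodium butyrate at 4.5 mM final served as control.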
# FLuc counter – qHTS profiling assay for firefly luciferase inhibitor/activator using purifed enzyme and Km concentrations of substrates (counterscreen for miR-21 project); Luciferin 4-monooxygenase (Photinus pyralis), P08659; purified FLuc, Km substrates, luminescence inhibition; Potency, µM (highest dose often 57.5 µM), without a hit: top-dose activity change, negative = inhibition, most hits filed as inhibitors; 6.9% of 360,000 active; AID 588342, 2011;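 further: plate controls were vehicle for no effect and reference inhibitor for full effect; nearly all actives have a fitted effect of over 55% in size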
# Target sequence (P08659 whole entry, looked up): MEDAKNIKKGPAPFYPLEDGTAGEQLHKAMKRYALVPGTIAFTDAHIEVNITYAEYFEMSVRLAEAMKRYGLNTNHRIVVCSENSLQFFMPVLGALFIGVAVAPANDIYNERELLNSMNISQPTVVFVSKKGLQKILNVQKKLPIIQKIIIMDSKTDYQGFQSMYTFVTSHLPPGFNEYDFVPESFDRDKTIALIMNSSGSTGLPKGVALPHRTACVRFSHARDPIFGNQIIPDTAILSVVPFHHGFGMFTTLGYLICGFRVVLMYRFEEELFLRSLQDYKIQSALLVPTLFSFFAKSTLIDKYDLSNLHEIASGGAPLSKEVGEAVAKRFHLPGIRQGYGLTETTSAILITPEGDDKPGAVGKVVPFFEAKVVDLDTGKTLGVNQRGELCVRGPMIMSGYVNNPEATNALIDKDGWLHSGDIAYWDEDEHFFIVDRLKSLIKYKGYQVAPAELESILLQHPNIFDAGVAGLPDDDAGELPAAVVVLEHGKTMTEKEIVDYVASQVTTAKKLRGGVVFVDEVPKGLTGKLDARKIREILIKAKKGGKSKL
#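 Purified P. pyralis luciferase, 10 nM final, with Km-level 10 uM D-luciferin and 10 uM ATP in 50 mM Tris acetate pH 7.5, 10 mM Mg acetate, 0.01% Tween-20, 0.05% BSA; 6-point qHTS titration about 60 µM downward; luminescence read.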
# Rab9 promoter act – qHTS Assay for Rab9 Promoter Activators. 2.8% of 320,000 active. Huh7 Rab9 promoter-luciferase reporter, luminescence, 24 h. AID 485297, 2010. Potency, µM (top dose mostly 9.22 µM), without a hit: at the highest dose activation, negative = inhibition, hits mostly activators; further: % of control where 0% means no effect; nearly all actives have a fitted effect of over 60% in size
#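 Using Huh7 cells stably transfected with Rab9 promoter–luciferase, compounds were incubated 24 h at 37 °C, 5% CO2; luciferase luminescence was read 10 min after reagent addition.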
# An asterisk follows results filed as active; ? = inconclusive; nt = no result given; [ ] = remark or other dose. The call rests on the fitted dose curve; in most records, active means well fitted curve in the direction sought with a large enough effect; inconclusive means small, poorly fitted or top-dose-only effect, or another doubt; inactive means no such curve, though single readings can be large; an effect the other way counts as inactive or inconclusive. Potency means the concentration at half of the fitted maximal effect.
SMILES,ELG1 genotoxic,ELG1 DNA repair,NPC1 prom act,SMN2 splice enh,FLuc counter,Rab9 promoter act
CCN(Cc1ccccc1)c1ncnc2c1cnn2-c1ccc(F)cc1,nt,nt,nt,nt,7.6µM*,nt
Cc1ccccc1CCNC(=O)c1cc2cc(S(=O)(=O)N3CCCCC3)ccc2n1C,nt,nt,nt,nt,-5%,nt
CCOc1ccc2nc(NC(=O)Nc3ccccc3)sc2c1,?,?,?,11µM*,0.85µM*,1.4µM*
COc1ccc(-n2cnc3cc(NCc4ccccn4)ccc32)cc1,7%,?,16%,-8%,17µM*,22%
COc1ccccc1-n1nnnc1SCC(=O)NCC1CCCO1 (centres undefined),0%,?,-3%,nt,-2%,-7%
CC1CCCN(c2ccc(C(=O)NCc3ccccc3)cn2)C1 (centres undefined),5%,?,17%,?,?,?
Cc1sc2ncnc(SCC(=O)NC(=O)c3cccn3C)c2c1C,0%,-3%,0%,-39%,3%,4%
CCOC(=O)c1nc2c(ccc3ccccc32)cc1C,5%,0%,-1%,nt,15µM*,0%
Cn1cc(Br)c(C(=O)Nc2sc3c(c2C(N)=O)CCC3)n1,12%,?,22%,41%,11µM*,18%
COc1ccc(OC)c(NC(=O)[C@@H]2CCCN2C(=O)c2cccs2)c1,10%,4%,-2%,5.6µM*,1%,-2%
CCOC(=O)c1c(Nc2ccccc2)sc(/C=C2\C=Nc3ccccc32)c1O,12%,-11%,-4%,-6%,6%,-3%
O=C(Nc1nnc(/C=C/c2ccccc2)s1)c1ccco1,4%,?,18%,nt,12µM*,22%
COc1ccc(C(=O)N=c2nc3ccccn3s2)cc1,0.37µM*,?,0.13µM*,nt,0.095µM*,0.25µM*
O=C(CSc1nc2c(sc3ccccc32)c(=O)n1CCCC(=O)NC1CCCC1)Nc1ccc(F)cc1,nt,nt,nt,-8%,-2%,nt
COc1ccc(C(O)C2=CCCC2=O)cc1 (centres undefined),nt,nt,nt,15%,nt,nt
CCCN(CCC)c1nc(Cl)nc(NCCN2CCOCC2)n1,-11%,23µM*,-2%,-63%,0%,-2%
c1ccc(COc2ccc(CN3CCN(c4ccccn4)CC3)cc2)cc1,21µM*,?,?,19%,6.7µM*,2.2µM*
COc1cccc(C(=O)Nc2ccc(-c3nc4ccc(C)cc4s3)cc2)c1OC,nt,nt,nt,nt,-1%,nt
Cc1ccsc1/C=C/c1ccc2cccc(O)c2n1,9.2µM*,?,?,?,2.7µM*,3.5µM*
COc1cccc(/C=N/NC(=O)c2cc(-c3cccn3C)n[nH]2)c1,-1%,?,-4%,15%,?,-5%
Cc1cc2ccccc2n2c(SCC(=O)Nc3cccc(C(F)(F)F)c3)nnc12,nt,nt,nt,2%,-5%,nt
Cc1ccccc1CNC(=O)c1ccc2nc(SCc3ccc(F)cc3)n(C)c2c1,nt,nt,nt,0%,-1%,nt
CCN(C)c1ccc(/C=N\n2nnnc2N)cc1,9.2µM*,?,-11%,11µM*,12µM*,25%
CCOc1ccc(CNC(=O)c2ccc(NC(=O)N3CCSc4ncccc43)cc2)cc1OC,nt,nt,nt,nt,2%,nt
CCSc1nsc(NC(=O)Nc2cccc(F)c2)n1,-1%,?,-7%,nt,19µM*,-23%
SMILES,ELG1 genotoxic,ELG1 DNA repair,NPC1 prom act,SMN2 splice enh,FLuc counter,Rab9 promoter act
Clc1ccc2nc(CSc3nnc4ccccn34)cn2c1,8.2µM*,?,0.5µM*,10µM*,7.6µM*,1µM*
CCC(Sc1nnc(C)n2c1cc1occc12)C(=O)Nc1ccccc1F (centres undefined),nt,nt,nt,nt,-15%,nt
COc1ccc(NC(=O)CCC(=O)N/N=C/c2cn(C)nc2C)cc1,-3%,9%,-3%,nt,6%,-1%
Cc1noc(NS(=O)(=O)c2ccc(NC(=O)c3ccc(N(C)C)cc3)cc2)c1C,5%,?,1%,nt,nt,22%
CN1C(=O)/C(=C/c2ccc(C(F)(F)F)cc2)Sc2ccc(C(=O)N3CCN(c4ccccn4)CC3)cc21,-12%,?,-6%,nt,8.5µM*,-6%
Cc1csc(NC(=O)c2ccc(S(=O)(=O)N(C)c3ccccc3)cc2)n1,-6%,23µM*,8%,-24%,?,16%
Cc1nc(-c2coc3c(O)c(O)ccc3c2=O)cs1,nt,nt,nt,22µM*,nt,nt
Cc1ccccc1CNC(=O)CCCn1c(=O)c2cccn2c2ccccc21,nt,nt,nt,nt,0%,nt
O=C(COC(=O)c1ccco1)c1ccccc1,?,?,-7%,nt,6µM*,0%
COc1ccc(NC(=O)c2ccco2)cc1NC(=O)c1cccc(C)c1OC,nt,nt,nt,-31%,?,nt
Cc1noc(/C=C/c2ccco2)c1S(=O)(=O)N1CCC(C(=O)Nc2ccc(F)cc2F)CC1,nt,nt,nt,4%,-7%,nt
Fc1ccc(CSc2nc3ccccc3[nH]2)c2ccccc12,5%,4%,0%,-5%,24µM*,17%
O=C(OCc1nnc(-c2ccccc2)o1)c1ccco1,5%,12%,5%,-11%,24µM*,1%
Cc1ccc(CNc2ccc(-c3nc(C(C)C)no3)cc2[N+](=O)[O-])cc1,nt,nt,nt,nt,-1%,nt
CCOc1cc(/C=N/Nc2nncc(-c3ccccc3)n2)ccc1O,-13%,?,-4%,-17%,-2%,1%
Cc1ccc(NC(=O)c2nc3nccc(C)n3n2)c(C)c1,?,?,?,11µM*,?,?
COc1ccc(C(=O)CNc2ccccc2CO)cc1,?,?,10%,?,17µM*,-3%
CCCCCNC(=O)Cc1ccc(S(=O)(=O)N2CCOCC2)s1,-1%,7%,-4%,nt,2%,-13%
CCOc1ccc(CN(C)CC(=O)Nc2ccc3c(c2)CCC3)cc1OC,-9%,16µM*,-6%,-16%,0%,-2%
CCCCOc1ccc(N=Cc2cccs2)cc1,3%,10%,1%,-4%,5.4µM*,1%
Cc1ccc(CN2CCSc3ccc(C(=O)Nc4ccc(F)cc4F)cc32)cc1,nt,nt,nt,?,-4%,nt
CC(=O)COc1ccc2c(c1C)O/C(=C\c1ccco1)C2=O,?,?,?,nt,5.4µM*,?
CCc1cccc(C)c1NC(=O)Nc1ccc2c(c1)OCO2,0%,6%,-3%,21%,3%,1%
Cc1ccc(-c2nc3cccnc3s2)cc1NS(=O)(=O)c1ccc2c(c1)CCCC2,1%,?,-4%,20%,-18%,-1%
